# This is one part of a sample in which hits are shown more often than they occur.
# ST2 IL33 inh = inhibitors of human ST2 (IL1RL1) binding to IL-33, primary screen, biochemical, AlphaLISA; inhibition, % for hits at 17 µM; 2.3% of 78,000 active; AlphaLISA ST2-Fc/biotin-IL-33 interaction, 1 h; Interleukin-1 receptor-like 1 (Homo sapiens), Q01638; in the data active means inhibition above about 30%
# Starred values were filed as active, the others as inactive; i = inactive; ! = not confirmed by another sample.
SMILES,ST2 IL33 inh
CC1=NN(c2ccc(Cl)c(Cl)c2)C(=O)/C1=C/c1ccccc1,i
Cn1cc(NC(=O)CN2CCCC(C(=O)c3ccc4ccccc4c3)C2)cn1 (centres undefined),i
Cc1oc(N=Cc2cn(Cc3ccccc3)c3ccccc23)c(C#N)c1C,46%*
CN(C)c1ccc(C(C2=C(O)CC(C)(C)CC2=O)C2C(=O)CC(C)(C)CC2=O)cc1 (centres undefined),i
CCC(=O)N1CCc2cc(Br)cc(S(=O)(=O)N3CC=C(c4ccccc4)CC3)c21,i
COc1ccc(NC(=O)CC2SC(N)=NC2=O)c([N+](=O)[O-])c1 (centres undefined),i
Fc1ccccc1N1CCN(C2CCCN(Cc3ccc4c(c3)OCCO4)C2)CC1 (centres undefined),i
C=CCNC(=O)C1CCN(S(=O)(=O)N2CCCCC2)CC1,i
CC(=O)Nc1ccc2cccc(O)c2n1,i
O=C(NCCCN1CCCCC1)c1cc(=O)[nH]c2ccc(S(=O)(=O)N3CCCCC3)cc12,i
O=C(c1ccc([N+](=O)[O-])cc1)N1CCN(c2ccccc2F)CC1,i
COc1ccc(-c2cn3ccccc3n2)cc1F,i
CC12CC(=O)[C@@](C)(C1)[C@@H]1C(=O)N(c3ccc(O)cc3)C(=O)C12 (some centres undefined),i
COc1cc(/C=C2\C(=O)N(c3cccc(Cl)c3)N=C2C)cc(OC)c1OC,i
CC(C)(C)c1ccc(-c2cc(C[C@H]3CNCC[C@H]3CC(=O)NCc3ccc(F)cc3)no2)cc1,i
Fc1ccc(CN2CC[C@H](c3nnc(-c4ccco4)o3)C2)cc1F,i
CNC(=O)[C@@H]1C[C@H](N)CN1C(=O)C1Cc2ccccc2C1,i
O=C(c1oc(=O)c2ccccc2c1-c1ccccc1)N1CCCCCC1,i
COC(=O)Oc1ccc2c(=O)c(Oc3ccc(C)cc3)coc2c1,30%*
O=[N+]([O-])c1cc(C=Nc2ccc3c(c2)OCCO3)ccc1Br,i
Cc1ccccc1C(=O)N1CCN(c2ccc([N+](=O)[O-])c(NCCc3ccccc3)c2)CC1,i
CCCCOC(=O)C1=C(C)Nc2nnnn2C1c1ccc(F)cc1 (centres undefined),i
CN1CCc2c(cc(O)c(O)c2Cl)C(c2cccc(Cl)c2)C1 (centres undefined),39%*
COc1ccccc1Oc1nc2c(c(=O)n(C)c(=O)n2C)n1Cc1ccccc1F,31%*
OC1C[C@H]2CC[C@@H](C1)N2c1nccc(CCC(F)(F)F)n1 (some centres undefined),i
SMILES,ST2 IL33 inh
O=C(O)CNC(=O)CN1C(=O)c2ccc(C(=O)O)cc2C1=O,i
CC1CC(C)CN(S(=O)(=O)c2ccc3c(c2)c(=O)n(C)c(=O)n3C)C1 (centres undefined),i
Cc1cc(=O)n2ncn(Cc3ccccc3)c2n1,i
CC(C)c1ccc(NC2CCCN(C(=O)c3cccc(N4CCCC4=O)c3)C2)cc1 (centres undefined),i
CCc1ccc(-c2nccn2-c2ccc(OC)nc2)nc1,i
CCN(CC)CN1C(=O)C(=Nc2cccc(C(F)(F)F)c2)c2ccccc21,32%*
CC(C)C(=O)N1c2ccccc2NC2=C(C(=O)CC(c3ccccc3)C2)C1c1ccccc1 (centres undefined),i
Cc1cc(Cl)ccc1NC(=O)CSc1cccc2cccnc12,i
CCOc1ccc2c(=O)c(-c3nc4ccccc4s3)coc2c1,30%*
CCSc1nnc(NC(=O)CSc2cn(CC)c3ccccc23)s1,i
COc1cncc(-c2cccc3ccnn23)c1,i
O=C([C@@H]1C[C@@H]1c1ccccc1)N1CCCCCC1,i
Cc1ccc(-c2ccc(/C=C3/C(=O)NN(c4ccc(F)cc4)C3=O)o2)c([N+](=O)[O-])c1C,42%*
CC(C)(C)n1cnc2cc(NCc3ccc(Cl)cc3Cl)ccc21,i
CC(=O)N1CCC(N2C[C@H](O)C[C@H]2c2nc(-c3ccc4c(c3)OCO4)no2)CC1,42%*
COc1ccc(CNc2oc(COc3ccc(OC)cc3)nc2C#N)cc1,i
CC(C)c1cc(C(=O)Nc2sc3c(c2C(N)=O)CCCC3)no1,i
COc1ccc(Br)cc1CC(=O)O,i
O=C(COc1ccc([N+](=O)[O-])cc1)c1ccc(Br)cc1,i
COc1ccc2nc(NC(=O)CSc3cc(=O)n(C)c4ccccc34)sc2c1,i
O=C(Cc1cccs1)N1c2ccccc2CCc2ccccc21,i
COc1ccccc1N1CCN(C2CCN(S(=O)(=O)c3ccc(Cl)cc3)CC2)CC1,i
COc1ccccc1C(=O)N/C(=C\c1ccc2c(c1)OCO2)C(=O)NC(CCSC)C(=O)O (centres undefined),i
CS(=O)(=O)c1ncc(CN2CCCCC2c2nccs2)n1CCCc1ccccc1 (centres undefined),i
O=C(CSc1ncn[nH]1)c1ccc(Br)cc1,i
O=C(N[C@H]1CCN2C(=O)N(c3cccc(C(F)(F)F)c3)C(=O)[C@@H]2C1)c1ccncc1,56%*
